Screening data (PubChem BioAssay)
Most compounds without a hit are left out; they make up all but 1.3% or so of the library.
MBNL1 CUG block: inhibitors of human MBNL1 binding to CUG repeat RNA; 0.036% of 280,000 active; TR-FRET MBNL1-His/biotin-(CUG)12 binding, 665/545 ratio; Potency, µM (doses to about 57.5 µM), most hits filed as inhibitors; active = well fitted inhibition curve with a large enough effect in the signal ratio, with a control signal flat, not every such curve was filed as active; inconclusive = small, poorly fitted or top-dose-only effect, or effect the other way, or a change in a side signal; inactive = no such curve, though single readings can be large or run the other way; the % refers to the signal ratio
Target sequence (Q9NR56 whole entry, looked up): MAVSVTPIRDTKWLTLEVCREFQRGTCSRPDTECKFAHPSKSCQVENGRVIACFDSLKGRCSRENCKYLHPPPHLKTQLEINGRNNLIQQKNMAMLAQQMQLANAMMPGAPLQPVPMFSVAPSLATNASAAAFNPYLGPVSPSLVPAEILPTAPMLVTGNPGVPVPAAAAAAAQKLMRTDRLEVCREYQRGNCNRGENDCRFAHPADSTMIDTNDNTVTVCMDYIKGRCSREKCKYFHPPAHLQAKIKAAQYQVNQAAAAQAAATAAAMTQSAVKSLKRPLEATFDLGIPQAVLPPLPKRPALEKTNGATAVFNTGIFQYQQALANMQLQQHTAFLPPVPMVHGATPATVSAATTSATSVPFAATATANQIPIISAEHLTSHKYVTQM
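TR-FRET between His-tagged MBNL1 and biotin-(CUG)12 RNA, detected with Tb anti-His antibody (0.055 ng/ul) and streptavidin-XL665 (5 nM), 60 min at room temperature. Compounds titrated 92 nM to 58 uM; 665/545 nm ratio normalized to buffer and complex controls.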
TRPV1 ag: human TRPV1 agonism; activation, % at 8.33 µM; TRPV1-expressing cells, Fluo-8 calcium influx, agonist mode; 0.19% of 320,000 active; AID 540275; Q8NER1; in the data active = activation above about 80%; inconclusive = between about 30% and that limit
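Cells expressing TRPV1 were dye-loaded with Fluo-8 and read kinetically: 10 s baseline, 3 min after compound (agonist portion), then 2 min after EC20 capsaicin (allosteric enhancer portion). Calcium-bound dye fluorescence at 480/520 nm.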
TRPV1 PAM: potentiators of human vanilloid receptor 1 (TRPV1); TRPV1-expressing cells, Fluo-8 calcium influx, capsaicin EC20 potentiation; potentiation, % at 8.33 µM; AID 540277; 0.02% of 320,000 active; in the data active = potentiation above about 80%; inconclusive = between about 30% and that limit
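Cells expressing TRPV1 were dye-loaded with Fluo-8 and read kinetically: 10 s baseline, 3 min after compound (agonist portion), then 2 min after EC20 capsaicin (allosteric enhancer portion). Calcium-bound dye fluorescence at 480/520 nm.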
KCNH2 3.1 block: blocks the human KCNH2 3.1 channel isoform; U2OS KCNH2 3.1, thallium flux FluxOr; active compounds read low; activity change, % (tested at about 1.8 µM); 0.95% of 340,000 active;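 active = maximum activity change below -70%; inconclusive = maximum activity change from -70% to -50%; inactive = maximum activity change above -50%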;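 also: thallium influx rate constant from kinetic fluorescence after stimulation buffer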
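Channel expression came from 3.1 mutant virus (1.77 x 10^8 /mL) applied to suspended U2OS cells for 4 h. Flux was tracked with FluxOr dye plus Red40 quencher, and kinetic rate constants normalized to controls.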
hERG WT inh: KCNH2 (human, wildtype) channel inhibition; AID 720551; 0.37% of 340,000 active; Q12809; U2OS, BacMam KCNH2, thallium flux FluxOr; active compounds read low; activity change, % at 1.84 µM;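 active = maximum activity change below -70%; inconclusive = maximum activity change between -70% and -50%; inactive = maximum activity change above -50%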
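U2OS cells were transduced with wild-type KCNH2 virus (2.03 x 10^8 / mL) for 4 h at room temperature, then cultured overnight at 37 C. Thallium flux was read with FluxOr dye. Rate constants were normalized to DMSO controls.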
MBNL1 TRFRET: MBNL1-poly(CUG) RNA binding inhibition confirmed; TR-FRET MBNL1-His / biotin-(CUG)12 binding, 60 min; Potency, µM (top dose mostly 57.6 µM), usual class: inhibitors; shares compounds with MBNL1 CUG block; 50% of 140 active
MBNL1 AlphaScrn: MBNL1-CUG RNA binding inhibition, AlphaScreen validation | shares compounds with MBNL1 CUG block | AlphaScreen MBNL1-His / biotin-(CUG)12 binding | Potency, µM (titrated, usually from 57.7 µM), most hits filed as inhibitors | 30% of 140 active | AID 493205
MBNL1 HTRF CS: hit in HTRF counterscreen for MBNL1-poly(CUG) binding inhibitors | 20% of 120 active | His-Menin/biotin-MLL peptide TR-FRET counterscreen | shares compounds with MBNL1 CUG block | Potency, µM (titrated, usually from 57.6 µM), usual class: inhibitors | AID 651843
Numbers stand for hits; . = inactive; ? = inconclusive; / = not tested or not shown. Unless noted, calls follow the shape of the dose curve; as a rule, active = well fitted curve in the direction sought with a large enough effect; inconclusive = small, poorly fitted or top-dose-only effect, or another doubt; inactive = no such curve, though single readings can be large; an effect the other way counts as inactive or inconclusive.

SMILES	MBNL1 CUG block	TRPV1 ag	TRPV1 PAM	KCNH2 3.1 block	hERG WT inh	MBNL1 TRFRET	MBNL1 AlphaScrn	MBNL1 HTRF CS
N=c1c2c(n(Cc3ccc(Cl)c(Cl)c3)c3c1CCC3)CCCC2	.	.	.	.	.	/	/	/
COc1ccc2cc(C(=O)Nc3ccc(Cl)cc3)sc(=O)c2c1OC	.	.	.	.	.	/	/	/
COC(=O)CSc1ncnc2c1cnn2Cc1ccccc1	.	.	.	.	.	/	/	/
O=C(Nc1ccc(F)c(Cl)c1)Nn1cnnc1	39.8µM	.	.	/	/	13µM	.	?
CC(=O)c1ccc(NC(=O)Nc2cccnc2)cc1	28.2µM	.	.	.	.	20.6µM	.	29.1µM
C[C@@H]1CN([C@@H](C)CO)C(=O)c2cccc(NS(C)(=O)=O)c2O[C@H]1CN(C)CC1CCCCC1	/	/	/	.	.	/	/	/
COCCNC(=O)C1=NOC(Cn2cc(C#N)c(=O)n(C)c2=O)C1 (configuration not stated)	.	.	?	.	.	/	/	/
CC(=O)OCCn1c(C)[n+](CCOC(C)=O)c2cc(Cl)c(Cl)cc21	.	.	.	.	.	/	/	/
CC1N=C(SCC(=O)c2ccc(F)cc2)N2C(C)N=C(SCC(=O)c3ccc(F)cc3)N12 (configuration not stated)	/	/	/	.	.	/	/	/
Cc1ccc(C2(C)NC(=O)N(CC(=O)N3CCN(C(=O)c4cccs4)CC3)C2=O)cc1 (configuration not stated)	/	.	.	.	.	/	/	/
CCn1c(SCC(=O)Nc2nc(C)c(C)s2)nnc1-c1cccs1	39.8µM	.	.	.	.	.	.	.
CCC(=O)Nc1ccc(N2CCOCC2)c(S(=O)(=O)Nc2ccc(OC)cc2)c1	.	.	.	.	.	/	/	/
CCCNC(=O)Nc1cc(OC)c(OC)cc1Cc1nccc2cc(OC)c(OC)cc12	25.1µM	.	.	.	.	13µM	.	?
COc1ccccc1NC(=O)Nc1ccnn1C1CCCCC1	.	.	.	.	.	.	.	.
CN(C(=O)COC(=O)c1ccc(-c2ccc(O)cc2)cc1)C1CCS(=O)(=O)C1 (configuration not stated)	39.8µM	.	.	.	.	?	20.6µM	.
O=C(CSc1n[nH]c(-c2ccncc2)n1)NC1CCS(=O)(=O)C1 (configuration not stated)	7.94µM	.	?	.	.	10.3µM	.	?
O=S(=O)(N/N=C\c1ccc(-c2ccccc2Cl)o1)c1ccccc1	20µM	.	.	.	.	.	.	.
OCCC1CN(Cc2cccn2-c2ncccn2)CCN1Cc1ccc(F)cc1 (configuration not stated)	.	.	.	.	.	/	/	/
Cn1c(=O)c2c(ncn2CCO)n(C)c1=O	.	.	.	.	.	.	.	.
COc1cc(C(=O)Nc2ccc(C#N)cc2)c([N+](=O)[O-])cc1OC	?	.	.	.	.	/	/	/
COc1cc(C(=O)Nc2ccc3nc(N4CCN(C)CC4)cc(C)c3c2)cc(OC)c1OC	22.4µM	.	.	.	.	10.3µM	.	29.1µM
C/C1=C2/[N-]C(C(CC(N)=O)[C@@]2(C)CCC(=O)NCC(C)OP(=O)([O-])O[C@H]2[C@@H](O)[C@@H](n3cnc4cc(C)c(C)cc43)O[C@@H]2CO)[C@]2(C)N=C(/C(C)=C3N=C(/C=C4N=C1C(CCC(N)=O)C\4(C)C)[C@@H](CCC(N)=O)[C@]\3(C)CC(N)=O)[C@@H](CCC(N)=O)[C@]2(C)CC(N)=O.CC(=O)O.[Co] (some centres not stated)	/	/	/	/	/	8.19µM	2.59µM	/
c1csc(C(c2nnnn2C2CCCCC2)N2CCCC3(CCCCC3)C2)c1 (configuration not stated)	25.1µM	.	.	.	.	.	.	.
C[C@@H](C(=O)N1CCN(C(=O)OC(C)(C)C)CC1)n1cc(CCCN=C(NC(=O)OC(C)(C)C)NC(=O)OC(C)(C)C)nn1	.	.	.	.	.	/	/	/
CCO/C=C1/C(=O)N(Cc2ccccc2)C(=O)c2ccccc21	15.8µM	.	.	.	.	.	51.7µM	.
SMILES	MBNL1 CUG block	TRPV1 ag	TRPV1 PAM	KCNH2 3.1 block	hERG WT inh	MBNL1 TRFRET	MBNL1 AlphaScrn	MBNL1 HTRF CS
O=C(NCCCN1CCCCCC1)c1ccc(CS(=O)(=O)Cc2ccccc2F)o1	39.8µM	.	.	/	.	?	.	.
O=C(C[n+]1ccccc1)Nc1cc(C(F)(F)F)ccc1Cl	/	.	.	.	.	/	/	/
CCOC(=O)C1=C(C)NC(=S)NC1c1ccc(OCC(=O)N2CCCCC2)cc1 (configuration not stated)	.	.	.	.	.	/	/	/
COc1ccc(CN2CCN(c3cccc(C)c3C)CC2)cc1OC	25.1µM	.	?	.	.	16.3µM	.	?
COc1ccc(N=Cc2c(O)n(-c3cccc(C)n3)c(=O)c3ccccc23)c(OC)c1	.	.	?	.	.	/	/	/
O=C(COC(=O)Cc1c(Cl)cccc1Cl)Nc1ccc(OC(F)(F)F)cc1	/	.	.	.	.	/	/	/
COc1ccc(NC(=O)Nn2cnnc2)cc1OC	39.8µM	.	.	.	.	25.9µM	.	?
O=C(CN1CCN(CC(=O)c2ccc(Cl)cc2)CC1)c1ccc(Cl)cc1	/	/	/	.	.	/	/	/
CCCCCC(=O)N1C[C@@H](O)[C@H](n2cc(-c3ccc(F)cc3)nn2)C[C@@H]1c1ccccc1	/	/	/	.	.	/	/	/
CN1CCc2cc(NC(=O)Nc3cccnc3)ccc21	/	/	/	/	/	?	.	/
O=C1N(c2ccc(Cl)c(Cl)c2)CN(Cc2ccccc2)CN1n1cnnc1	12.6µM	.	.	.	?	16.3µM	.	?
COc1ccc(C(c2c(C)[nH]n(-c3ccccc3)c2=O)c2c(C)[nH]n(-c3ccccc3)c2=O)cc1OC	39.8µM	.	.	.	.	?	?	.
OC1(c2ccc(Cl)cc2)CCN(Cc2cn[nH]c2-c2ccccc2)CC1	10µM	.	.	-86.5	?	41.1µM	.	.
CC(=O)Nc1ccc(S(=O)(=O)N(C)CC(=O)Nc2nc3ccccc3[nH]2)cc1	/	.	.	.	.	/	/	/
COC(=O)C(NC(C)=O)(Nc1nc2c(C)cc(C)cc2s1)C(F)(F)F (configuration not stated)	.	.	.	.	.	/	/	/
CCc1ccc(NC(=O)c2ccccc2SC)cc1	.	.	.	.	.	/	/	/
COc1ccc(NC(=O)NC(C(F)(F)F)C(F)(F)F)cc1	31.6µM	.	.	.	.	?	.	?
COc1ccccc1NC(=O)Nc1ccnn1Cc1cccs1	3.98µM	.	.	.	.	1.3µM	0.651µM	10.3µM
